Screening data: PubChem, The Scripps Research Institute Molecular Screening Center
Only some compounds are listed: those with a hit (about 2.3% of all), similar ones and a draw of the others.
M1 ag: activates human CHRM1 receptor; activation, % at 3 µM; 360,000 compounds, 0.33% hits; P11229; AID 588814; CHO-K1 hM1, Fluo-8 calcium fluorescence, agonist mode; 0% DMSO, 100% acetylcholine EC100;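 active = activation above the run's mean compound activation plus 3 SD, cut at about 16% in these data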;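 also: peak over basal fluorescence ratio within a 140 s kinetic read after compound addition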
Target sequence (P11229 whole entry, looked up): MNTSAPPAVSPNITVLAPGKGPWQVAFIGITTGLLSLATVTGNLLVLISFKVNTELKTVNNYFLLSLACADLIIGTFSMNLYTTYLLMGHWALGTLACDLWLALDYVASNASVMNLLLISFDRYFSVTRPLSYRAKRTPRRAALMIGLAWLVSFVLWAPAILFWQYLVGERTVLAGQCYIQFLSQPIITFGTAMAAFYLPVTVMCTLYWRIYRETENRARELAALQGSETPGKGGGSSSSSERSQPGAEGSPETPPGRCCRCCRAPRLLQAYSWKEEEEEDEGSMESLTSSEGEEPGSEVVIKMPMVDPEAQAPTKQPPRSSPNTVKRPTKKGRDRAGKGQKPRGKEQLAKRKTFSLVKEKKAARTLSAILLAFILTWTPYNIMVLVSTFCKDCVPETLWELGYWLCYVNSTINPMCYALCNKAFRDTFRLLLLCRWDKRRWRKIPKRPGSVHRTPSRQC
CHO-K1 Ca antag: M1 antagonist counterscreen hit in parental CHO-K1 cells | ATP-induced calcium, Fluo-8 fluorescence | inhibition, % at 3 µM | 360,000 compounds, 0.6% hits | AID 602250;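 active = inhibition above a per-plate cutoff, the plate's mean sample inhibition plus 3 SD, cut at about 24% in these data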
CHO-K1 Ca PAM: M1 PAM counterscreen hit in parental CHO-K1 cells; ATP EC20, Fluo-8 calcium fluorescence; 0% at ATP EC20, 100% at ATP max; activation, % at 3 µM; 360,000 compounds, 0.02% hits; AID 602247;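 active = activation above the run cutoff, the mean activation of all test compounds plus 3 SD, cut at about 40% in these data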;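 also: peak over basal fluorescence ratio in a 140 s read after ATP addition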
M1 PAM: potentiates human M1 receptor response to acetylcholine | AID 588819 | P11229 | 360,000 compounds, 0.088% hits | activation, % at 3 µM | CHO-K1 hM1, Fluo-8 calcium fluorescence, ACh EC20; 0% = ACh EC20, 100% = maximal ACh; in the data active = activation above about 19%, passing the limit was not always enough
M1 ag parental: M1 agonist counterscreen hit in parental CHO-K1 cells; activation, % at 3 µM; Fluo-8 calcium fluorescence; scaled to maximal ATP response, vehicle zero; AID 602248; 360,000 compounds, 0.48% hits; in the data active = activation above about 15%;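 also: untransfected CHO-K1 host cells lacking M1 receptor as counterscreen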
M1 antag: human CHRM1 antagonism; P11229; 360,000 compounds, 1.3% hits; AID 588852; inhibition, % at 3 µM; CHO-K1 hM1, Fluo-8 calcium fluorescence, ACh EC80 antagonist;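 active = percent inhibition above its own plate's cutoff, namely the mean of that plate's compound wells plus 3 SD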;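 also: peak over basal fluorescence ratio during 140 s after agonist addition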
Hits are given with their value; - = inactive.

SMILES	M1 ag	CHO-K1 Ca antag	CHO-K1 Ca PAM	M1 PAM	M1 ag parental	M1 antag
COc1ccc(CN2CCC(Cc3ccccc3)CC2)cc1OC	-	-	-	-	-	-
c1ccc(-c2nc3ccccc3[nH]2)nc1	-	-	-	-	-	-
O=C(CN1C(=O)NC2(CCCC2)C1=O)NNC(=O)c1ccc(Br)cc1	-	-	-	29.7	-	-
CC(=O)N1CCN(CC(C)(C)NS(=O)(=O)c2ccccc2)CC1	-	-	-	-	-	-
COc1ccc(NC(=O)c2ccccc2Oc2ccccc2)c(OC)c1	-	-	-	-	-	-
CC(=O)c1ccc(NS(=O)(=O)c2ccc(C)cc2)cc1	-	27	-	-	-	-
CCCCn1nnnc1C(c1ccccc1OC(F)(F)F)N1CCN(C/C=C/c2ccccc2)CC1 (stereo not given)	-	-	-	-	-	-
CCOC(=O)C1=C(C)N(c2ccc(OCC)cc2)C(=O)/C1=C\c1ccco1	-	-	-	-	-	-
C[C@@H]1CNC(=O)c2c(C(=O)N[C@H](C)c3ccccc3)ncn21	-	-	-	-	-	-
CN(C)CCCNc1ncnc2scc(-c3ccccc3)c12	-	-	-	-	-	48.1
O=C(NCCC(=O)N1CCN(c2ccccc2O)CC1)c1ccc(Br)cc1	-	-	-	22	-	-
CCOC(=O)C(=O)C1=C(N2CCOCC2)/C(=C\c2cccc([N+](=O)[O-])c2)CC1	-	-	-	-	-	-
COc1ccccc1CCN=C(N)NS(=O)(=O)c1ccc(C)cc1	-	-	-	-	17.4	-
O=[N+]([O-])c1ccc(N/N=C2\CC3CC=CC23)c([N+](=O)[O-])c1 (stereo not given)	-	-	-	-	-	-
Cc1ccnc(NC(=O)CCCc2c[nH]c3ccccc23)c1	-	-	-	-	-	-
O=[N+]([O-])c1ccc(Nc2ccccc2)c2nonc12	-	-	-	-	-	-
CCOC(=O)c1c2ccccc2[n+]([O-])n1CCO	-	-	-	-	-	-
O=C(C1CC1)N1N=C(C2CCCCC2)CC1(O)C(F)(F)F (stereo not given)	-	-	-	-	-	-
COc1ccc(N2CCN(C(=O)C(=O)c3c[nH]c4ccccc34)CC2)cc1	-	-	-	-	-	-
COC(=O)C1(C)NC(c2ccc(O)cc2)C2C(=O)N(c3ccc(C)cc3)C(=O)C21 (stereo not given)	-	-	-	-	-	-
CN(c1cccc(NC(=O)c2ccc(N(C)S(=O)(=O)c3ccccc3)cc2)c1)S(C)(=O)=O	-	24.3	-	-	16.3	27.8
CC(=O)c1cccc(NC(=O)/C(=C/c2ccncc2)NC(=O)c2ccccc2)c1	-	-	-	-	-	-
CC1CC(C)(C)CC2(C1)NC(=O)N(CC(=O)Nc1ccc3c(c1)OCO3)C2=O (stereo not given)	-	-	-	-	-	-
CCc1ccc(Cn2nnc(C(=O)Nc3ccc(OC)cc3OC)c2N)cc1	25	-	-	-	-	-
O=S(=O)(NC1CCN(Cc2ccccc2)CC1)c1ccc(Cl)cc1	-	-	-	-	-	52
SMILES	M1 ag	CHO-K1 Ca antag	CHO-K1 Ca PAM	M1 PAM	M1 ag parental	M1 antag
O=C(NCC(Cl)c1ccc2ccccc2c1)c1c(F)cccc1F (stereo not given)	-	-	-	-	19.7	-
COc1ccccc1C1c2[nH]c3ccccc3c2CCN1Cc1cnc(C)s1 (stereo not given)	-	-	-	-	-	-
COc1ccc(-n2c(SCc3ccc([N+](=O)[O-])cc3)nnc2-c2ccccc2)cc1	-	-	-	-	16	-
N=c1c2c3c(sc2nc2n1CCCCC2)CCCCC3	-	-	-	-	-	92
O=C(O)CCCNC(=O)c1nn(Cc2ccccc2)c(=O)c2ccccc12	-	-	-	-	-	-
Cc1sc2nc(CN3CCOCC3)nc(N3CCOCC3)c2c1C	-	-	-	-	-	-
CCN(CC)c1ccc2c(c1)OC(N)=C(C#N)C2c1cccnc1 (stereo not given)	22	-	-	-	17	-
COc1ccc(CCN2CC(O)=C(c3nc4ccccc4c(=O)[nH]3)C2=N)cc1OC	-	29.7	-	-	-	-
CSc1ccc(S(=O)(=O)Nc2ccc3c(c2)NC(=O)CC3)cc1	-	-	-	-	16.2	-
COc1ccccc1C(=O)NC(=O)Nc1c(C)cc(C)cc1C	-	-	-	-	-	-
CC1CCN(CCCNC(=O)C2CCC(CNS(=O)(=O)c3cccc4nsnc34)CC2)CC1 (stereo not given)	-	-	-	-	-	65
Cc1ccc(S(=O)(=O)N2CCN(C(=O)COC(=O)/C=C/c3ccc(OC(F)F)cc3)CC2)cc1	-	-	-	-	-	-
COc1ccc(C(CNC(=O)c2cccc(S(=O)(=O)Nc3ccc(F)cc3)c2)N2CCCC2)cc1 (stereo not given)	-	-	-	-	-	-
O=C(COC(=O)c1ccc(O)cc1O)NC(=O)NCc1ccccc1	-	-	-	-	-	-
CC1CN(C(=O)CCc2cc(C(C)(C)C)c(O)c(C(C)(C)C)c2)CC(C)O1 (stereo not given)	-	27	-	-	-	-
Cc1ccc(C(=O)COC(=O)CCNS(=O)(=O)c2ccccc2F)cc1	-	-	-	-	-	-
COc1ccc(C(=O)NCCn2ccc3ccccc32)c(OC)c1	-	-	41.3	-	-	-
Cc1cc(Nc2ccc(Cl)cc2)nc(NCc2ccccc2)n1	-	-	-	-	-	-
COCc1c(C(=O)OCC(=O)NCc2ccco2)oc2ccccc12	-	24	-	-	-	-
COc1ccc(C2CC(=O)CCN2S(=O)(=O)c2ccc(C)cc2)cc1 (stereo not given)	-	-	-	-	-	-
COC(=O)c1ccc(COC(=O)c2ccc(SC)cc2OC)cc1	-	-	-	-	20	-
Cc1ccc(CNC(=O)CCCn2nc(C)c3c(C)n(-c4ccccc4)nc3c2=O)cc1	-	-	-	-	-	-
CSc1ccc(CN2CCC(Oc3ccc(C(=O)N4CCCC4)cc3)CC2)cc1	-	-	-	-	-	87
Cc1cc(OCC(=O)Nc2ccc(N3CCN(C(=O)c4ccco4)CC3)cc2)cc(C)c1Cl	-	-	-	-	-	-
CC[C@@H]1CC2=C(C(=O)OC(C)(C)O2)[C@H](c2ccc(Cl)cc2)O1	-	-	-	-	-	-
Cc1ccc(NC(=O)C(OC(=O)c2ccc(O)cc2)c2ccccc2)cc1Cl (stereo not given)	-	-	-	-	-	-
